Only some compounds are listed: those with a hit (about 3.1% of all), similar ones and a draw of the others.
Rtt109 HAT inh: inhibitors of C. albicans Rtt109/Vps75 HAT, primary screen, biochemical, ThioGlo CoA-SH fluorescence, plate reader | purified Rtt109/Vps75, 4 h | inhibition, % at 34.9 µM | 0.16% of 330,000 active | AID 540336, 2011;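 active = inhibition of at least 50% in every replicate; inconclusive = best replicate reaches 50% inhibition but some replicates fall short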
Target sequence (Q5AAJ8 whole entry, looked up): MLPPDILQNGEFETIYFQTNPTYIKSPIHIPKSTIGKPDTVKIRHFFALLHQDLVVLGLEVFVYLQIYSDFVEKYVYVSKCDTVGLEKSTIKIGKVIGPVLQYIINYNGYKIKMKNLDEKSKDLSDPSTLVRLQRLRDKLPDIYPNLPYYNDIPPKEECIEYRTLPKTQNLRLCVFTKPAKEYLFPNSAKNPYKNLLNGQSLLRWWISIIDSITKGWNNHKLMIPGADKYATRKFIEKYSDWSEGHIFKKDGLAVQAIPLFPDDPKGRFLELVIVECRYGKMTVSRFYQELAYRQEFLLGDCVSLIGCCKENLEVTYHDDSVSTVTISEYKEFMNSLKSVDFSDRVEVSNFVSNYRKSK
esBAF inh: Bmi1 luciferase reporter increase in mESCs, primary screen, esBAF inhibitor project, mouse ES cells, Bmi1 luciferase knock-in, single point. AID 602393, 2012. reporter increase, % at 12.5 µM. 2% of 350,000 active. 24 h; 100% = twice the neutral-well signal; in the data active = activation above about 40%; inconclusive = no clear call, values can overlap the other calls;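 note: 0% = median of the plate's neutral control wells and 100% = double that signal; a rise in the Bmi1 reporter signal indicates esBAF inhibition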
Statin myotox sup: suppressors of statin myotoxicity in C2C12 myotubes, primary screen, cell-based, single point, plate reader. C2C12 myotubes + simvastatin, ATP luminescence, 48 h; scaled: DMSO 0, geranylgeraniol control 100. rescue of ATP level, % at 7.49 µM. 0.78% of 330,000 active. AID 602340, 2012;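 active = mean ATP rescue above about 67%, or every replicate alone reaching that limit, limit read from the data, passing the limit was not always enough; inconclusive = no clear call, values can overlap the other calls; inactive = mean under the limit and some replicate under it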;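 note: myotubes were challenged with 10 µM simvastatin during compound exposure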
Wnt act: Wnt/beta-catenin pathway activators, primary screen, cell-based, plate reader, single point | 1.2% of 300,000 active | activation, % at 9.35 µM | Wnt/beta-catenin reporter cell assay, activator; in the data active = activation above about 30%, passing the limit was not always enough; inconclusive = no clear call, values can overlap the other calls;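 note: 0% = neutral control wells and 100% = positive control wells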
MITF TRPM1 HTS: activators of MITF-driven TRPM1 promoter reporter, primary screen, cell-based, SK-MEL-5, luciferase, single point; AID 588334, 2011; SK-MEL-5 TRPM1-promoter luciferase, 24 h; % of positive control, neutral wells = 0; 0.75% of 300,000 active; activation, % at 12.5 µM;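 active = mean activation of at least 80% with every replicate also reaching 80%; inconclusive = mean reaches 80% but some replicate falls short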;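 note: 0% = neutral control wells and 100% = parthenolide positive control wells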
Numbers without * were called inactive; ? = inconclusive; / = no result given.

SMILES | Rtt109 HAT inh | esBAF inh | Statin myotox sup | Wnt act | MITF TRPM1 HTS
CCC(=O)Nc1ccc(NC(=O)c2cccc(OC)c2)nc1 | -3 | 33 | -23 | / | ?
COc1ccc(N2CCN(C(=O)c3ccc4c(c3)CCN4S(=O)(=O)c3ccccc3)CC2)cc1 | 2 | -2 | 134* | 1 | 10
CC1=C(C(=O)Nc2ccccn2)C(c2ccc(Cl)cc2Cl)NC(=S)N1 (stereo not given) | 1 | / | / | / | -7
Nc1nc(C2CC2)c(Sc2sc(N)nc2C2CC2)s1 | -13 | 9 | 69* | / | -12
CC(=O)Nc1ccc2nc(NC(=O)COc3ccccc3Cl)sc2c1 | -2 | 60* | -6 | 10 | 89*
COc1ccc(-[n+]2c(C)cc(/C=C3\Sc4ccccc4N3C)cc2C)cc1 | 74* | / | / | / | -100
COCCNC(=O)CSc1nc2cc(OC)c(OC)cc2c(=O)n1Cc1ccc(OC)cc1 | 6 | 6 | 26 | -2 | -2
CCC(=O)N1[C@H](C(=O)OC)[C@@H](CO)[C@@H]2Cn3c(ccc(/C=C/c4ccccc4)c3=O)[C@@H]21 | / | 1 | 43 | / | /
CO[C@H]1CN(C)C(=O)c2ccc(NC(=O)NC(C)C)cc2OC[C@H](C)N(CC2CC2)C[C@H]1C | / | 2 | 2 | / | /
CSc1nncn1/N=C/c1ccc2c(c1)OCO2 | 8 | 3 | 106* | -1 | 2
Cc1ccnc(NC(=O)Nc2cccc(F)c2)c1 | 17 | -11 | 2 | / | /
COCCNC(=S)NC(=O)c1ccc(C(C)(C)C)cc1 | 6 | 33 | -30 | 19 | 87*
COc1ccccc1S(=O)(=O)N[C@H]1CC[C@@H](CCNC(=O)C2CCC2)O[C@@H]1CO | / | -2 | -3 | / | /
CCCNC(=O)N1[C@@H](CO)[C@@H]2c3ccccc3N(C(=O)Nc3cccc(F)c3)C[C@@H]21 | / | -7 | 9 | / | /
COc1ccc(-c2ccc3c(=O)cc(-c4ccsc4)oc3c2)cn1 | 11 | 7 | 14 | -2 | 33
Cc1noc(C)c1NC(=O)N(C)C[C@@H]1OCCCC[C@@H](C)Oc2ccc(NC(=O)NC3CCCCC3)cc2C(=O)N([C@H](C)CO)C[C@@H]1C | / | -7 | / | / | /
Cc1ccc(-c2nnc(SCC(C)C)n2C)cc1 | 0 | 55* | -12 | 61* | 28
Cc1nc(-c2ccc3c(c2)OCO3)cs1 | -2 | 37 | -1 | 10 | /
CCOC(=O)N1CCN(C(=O)c2ccc3c(c2)sc2nc(-c4ccccc4)cn23)CC1 | 10 | 79* | -16 | / | 44
CCCCSc1ncnc2c1ncn2C1CCCCO1 (stereo not given) | 24 | 16 | 3 | 52* | 90*
O=C(c1ccc(O)cc1)c1ccc(O)cc1O | 2 | 15 | / | 2 | -1
COc1ccc(S(=O)(=O)N(C)C[C@@H]2Oc3ccc(NC(=O)Cn4cnnn4)cc3CC(=O)N([C@H](C)CO)C[C@H]2C)cc1 | / | -1 | 10 | / | /
CCC(CO)Nc1ccn2nc(-c3ccccc3)cc2n1 (stereo not given) | / | 69* | 4 | -2 | /
CCCN(C)C[C@H]1OCCCC[C@H](C)Oc2ccc(NS(=O)(=O)c3ccc(F)cc3)cc2C(=O)N([C@@H](C)CO)C[C@@H]1C | / | 2 | -41 | / | /
O=C1C=C(NCc2ccc(Cl)c(Cl)c2)C2(CCCCC2)O1 | -1 | -56 | 142* | / | 14
SMILES | Rtt109 HAT inh | esBAF inh | Statin myotox sup | Wnt act | MITF TRPM1 HTS
O=[N+]([O-])c1cc(Cl)ccc1-c1nc(-c2ccncc2)no1 | -2 | / | / | 7 | -1
C[C@H]1CN([C@@H](C)CO)C(=O)c2cccc(NS(=O)(=O)c3ccccc3)c2O[C@@H]1CN(C)Cc1ccncc1 | / | -2 | -7 | / | /
O=C(NC(=S)Nc1ccc(Br)cn1)c1cccs1 | 4 | / | / | 59* | 22
O=C(NC1CCCC1)[C@@H]1[C@@H](CO)[C@@H]2Cn3c(ccc(-c4ccccc4)c3=O)[C@H]1N2CCc1ccccc1 | / | -2 | 11 | / | /
COC(=O)c1ccc2nc(-c3ccco3)c(Cc3ccccc3)n2c1 | / | 11 | 83* | 1 | /
CO[C@H]1CN(C)C(=O)c2cc(NC(=O)Nc3ccccc3)ccc2OC[C@@H](C)N(C(=O)Nc2c(C)noc2C)C[C@H]1C | / | 2 | -5 | / | /
CCC(c1nc2ccccc2c(=O)n1CCCn1ccnc1)N1C(=O)c2ccccc2C1=O (stereo not given) | 8 | -7 | -2 | 2 | 10
COCCN1Cc2cc3cc(C)ccc3nc2SC1=Nc1ccc(OC)cc1 | -19 | / | / | 0 | 17
COc1ccc(CCNC(=O)c2ccc(N3CCCC3=O)cc2)cc1 | -2 | 9 | 114* | / | 11
O=C1C(c2ccccc2)C(c2ccccc2)NC(c2ccccc2)C1c1ccccc1 (stereo not given) | -11 | -3 | 111* | -15 | -5
c1cncc(-c2nc(NCc3ccco3)c3ccccc3n2)c1 | 1 | -4 | 94* | / | -10
O=C(COC(=O)CCC(=O)c1cccs1)NCc1ccc(Cl)cc1 | 2 | 9 | -9 | 4 | -3
O=C1C(=Cc2ccco2)CCC1=Cc1ccco1 | 2 | 1 | 6 | 0 | 22
O=[N+]([O-])c1nn(-c2ccc(Cl)cc2)n(O)c1=NCc1ccccc1 | 11 | 23 | 11 | 40* | 11
Cc1ccc(C)c(-n2ccnc2SCC(=O)Nc2cccc(S(=O)(=O)NC3=NCCC3)c2)c1 | 2 | -1 | -1 | 47* | -8
Fc1ccc(CSc2nnc(-c3cccs3)o2)cc1 | -2 | / | / | 21 | 70
C[C@@H]1CN([C@@H](C)CO)C(=O)c2cc(NC(=O)NC3CCCCC3)ccc2O[C@H]1CN(C)C(=O)Nc1cccc2ccccc12 | / | 2 | 2 | / | /
CC(C)(CO)NC(=O)c1ccc2nc(Cc3cccc(Cl)c3)oc2c1 | 7 | 43* | -1 | 1 | /
NCC[C@@H]1CC[C@@H](NC(=O)C2CCCCC2)[C@@H](CO)O1 | / | 5 | 3 | / | /
COc1ccccc1N=c1oc2c(OC)cccc2cc1C(=O)NCc1ccco1 | -8 | 52* | 12 | / | 66
O=C(Nc1nccs1)c1c(O)c2c([nH]c1=O)CCCC2 | -9 | ? | -5 | 50* | 50
CCSc1nnc(Nc2ccc(C)cc2)s1 | 1 | 83* | -3 | / | 89*
CO[C@@H]1CN(C)C(=O)c2ccc(NC(=O)C3CC3)cc2OC[C@H](C)NC[C@@H]1C | / | 4 | 8 | / | /
O=C(Nc1cnc2ccccc2c1)N1CCOCC1 | 5 | / | / | / | 27
Cc1ccc(C2=N/C(=C/N3CCOCC3)C(=O)O2)cc1 | -6 | 52* | 5 | / | 92*
COc1ccc(C(=O)NCCC2=CCCCC2)cc1OC1CCN(C(C)C)CC1 | 7 | 60* | -17 | 16 | 27
